Assay outcomes: PubChem BioAssay, National Center for Advancing Translational Sciences (NCATS)
This is a sample that favours compounds with a hit; in the whole collection about 12% have one here.
PLK1 PBD inh – blocks phosphopeptide binding to human PLK1 polo-box domain. P53350. Plk1 PBD binding of FITC phosphopeptide, fluorescence polarization. Potency, µM, for inactives: max response, negative = inhibition, most hits filed as inhibitors. 2.8% of 360,000 active; further: series mostly up to about 57 µM; nearly all actives have a fitted effect of over 65% in size
Sfp PPTase inh – blocks B. subtilis Sfp PPTase activity; 3.5% of 310,000 active; Potency, µM, for inactives: largest response in the series, negative = inhibition, actives largely listed as inhibitors; AID 1490; Biochemical Sfp PPTase activity, qHTS; Q9F4F7;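 further: the enzyme is Sfp with the accession as filed and its product quenches rhodamine fluorescence; 0% = enzyme reaction without inhibitor and -100% = no enzyme wells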
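Compounds were incubated with enzyme (final 15 nM) for 15 min at room temperature before substrate addition started the reaction. Fluorescence at 525 nm excitation, 598 nm emission was recorded immediately and after 30 minutes.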
RORg inh – blocks mouse ROR gamma transcriptional activity. P51450. Drosophila S2 Gal4-RORgamma UAS-luciferase reporter, 20 h. Potency, µM (highest dose often 53.6 µM), without a hit: at the highest dose activity change, negative = inhibition, hits mostly inhibitors. 5.4% of 310,000 active; further: nearly all actives have a fitted effect of over 60% in size
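A Gal4/UAS one-hybrid system in insect cells: metallothionein-promoter Gal4–ROR gamma fusion plus Photinus luciferase reporter. Copper sulfate 700 uM final, 20 hr ambient incubation, luminescent detection after 10 min with reagent.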
ALDH1A1 inh – blocks purified human ALDH1A1 activity. P00352. Purified ALDH1A1, NADH fluorescence, propionaldehyde substrate. Potency, µM (titrated, usually from 75.3 µM), inactives show top-dose activity, negative = inhibition, actives largely listed as inhibitors. 7.3% of 220,000 active. AID 1030; active means well fitted inhibition curve with a large enough effect, not every such curve was filed as active; inconclusive means small, poorly fitted or top-dose-only effect, or another doubt; inactive means no such curve, though single readings can be large or run the other way;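 further: plate controls were no enzyme wells and a reference inhibitor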
Target sequence (P00352 whole entry, looked up): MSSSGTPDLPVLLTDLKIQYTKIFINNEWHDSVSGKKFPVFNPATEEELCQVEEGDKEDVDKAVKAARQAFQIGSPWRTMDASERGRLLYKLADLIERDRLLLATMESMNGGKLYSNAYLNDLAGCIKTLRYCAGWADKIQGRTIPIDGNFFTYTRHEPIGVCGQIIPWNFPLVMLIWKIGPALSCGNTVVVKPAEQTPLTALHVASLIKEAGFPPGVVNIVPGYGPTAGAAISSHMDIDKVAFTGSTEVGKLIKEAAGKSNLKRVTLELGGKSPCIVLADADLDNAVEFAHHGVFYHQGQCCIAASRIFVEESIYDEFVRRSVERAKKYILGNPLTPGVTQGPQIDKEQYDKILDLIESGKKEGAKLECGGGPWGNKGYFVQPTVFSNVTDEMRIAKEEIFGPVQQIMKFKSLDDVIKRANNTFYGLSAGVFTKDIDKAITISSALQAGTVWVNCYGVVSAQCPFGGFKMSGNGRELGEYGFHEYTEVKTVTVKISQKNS
VP16 counter – Gal4-VP16 reporter inhibition counter-screen; Potency, µM (doses to about 53.6 µM), inactives show top-dose activity, negative = inhibition, most hits filed as inhibitors; 3.5% of 310,000 active; Drosophila S2 Gal4-VP16 UAS-luciferase, luminescence, 20 h; AID 2546;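 further: Gal4-VP16 expression switched on by copper sulfate through the metallothionein promoter; nearly all actives have a fitted effect of over 50% in size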
Numbers without * were called inactive; ? = inconclusive; / = no result given; ! = a repeat was not active; [ ] = another dose, or the depositor's remark. Unless noted, the call rests on the fitted dose curve; in most records, active means well fitted curve in the direction sought with a large enough effect; inconclusive means small, poorly fitted or top-dose-only effect, or another doubt; inactive means no such curve, though single readings can be large; an effect the other way counts as inactive or inconclusive. Unless noted, on the % scale 0 is the no-effect control and ±100 the full control effect; potency means the concentration at half of the fitted maximal effect.

SMILES	PLK1 PBD inh	Sfp PPTase inh	RORg inh	ALDH1A1 inh	VP16 counter
C=CCN1C(=O)/C(=C\c2ccc(N3CCOCC3)o2)C(=O)NC1=S	75%	56µM*	7%	18µM*	19%
CCC(C(=O)O)C1CCC(C)C(C(C)C(O)C(C)C(=O)C(CC)C2OC3(C=CC(O)[C@@]4(CC[C@](C)(C5CC[C@@](O)(CC)C(C)O5)O4)O3)C(C)CC2C)O1 (stereo partly drawn)	/	25%	1.8µM*	3%	2.2µM*
Cc1cccc(N2C(=O)NC(=O)/C(=C/c3ccc([N+](=O)[O-])o3)C2=O)c1	11µM*	13µM*	4%	-4%	?
Cc1cc(OCC(=O)O)c2c3c(c(=O)oc2c1)CCCC3	-4%	6%	-14%	?	0%
CC1=CC[C@@H]2[C@@H](C1)c1c(O)cc(CC#CCCCNS(C)(=O)=O)cc1OC2(C)C	/	18%	21%	-8%	?
COC(=O)/C=C/C(=O)N[C@@H]1CC[C@@]2(O)[C@H]3Cc4ccc(O)c5c4[C@@]2(CCN3CC2CC2)[C@H]1O5	/	-3%	/	-8%	/
CCC1CN2CCC1CC2C(Oc1cc2ccccc2c2ccccc12)c1ccnc2ccc(O)cc12 (stereo not drawn)	/	-20%	1%[10 µM]	-3%[13.5 µM]	-3%[10 µM]
Cc1ccccc1CCNCc1cc2cccc(C)c2[nH]c1=O	-5%	4%	?	/	10µM*
CCOC(=O)[C@]12Cc3ccc(C)cc3[C@H]1N(C1CCCCC1)C(=O)c1cc(OC)ccc12	4.2µM*	/	/	/	/
CC(=O)N1CCN(c2ccc(OC[C@@H]3CO[C@@](Cn4ccnc4)(c4ccc(Cl)cc4Cl)O3)cc2)CC1	/	13%	1%[16.9 µM]	-8%[20.9 µM]	-8%[17 µM]
NC1=C(Br)C(=O)c2ccccc2C1=O	-8%	-5%	?	?	?
O=C1C(Cc2cnc[nH]2)NC(=S)N1c1ccccc1 (stereo not drawn)	-9%	50µM*	-22%	/	-6%
CCCCCCC(C)(C)c1cc(OC)c2c(c1)OC(C)(C)[C@@H]1CC=C(C)C[C@@H]21	/	34%	-5%	4%	-7%
Oc1ccc2c3c1O[C@H]1c4oc5ccccc5c4C[C@]4(O)[C@H](C2)N(CC2CC2)CC[C@@]314	/	-1%	2%	3%	-10%
O=C1c2cccc3cccc(c23)C(=O)N1CCN1CCN(C(=S)Nc2ccccc2)CC1	-6%	22%	14µM*	3%	?
O=C1CC2OCC=C3CN4CC[C@@]56c7ccccc7N1C5C2C3CC46 (stereo partly drawn)	/	7%	-14%	10%	0%
CCN1C[C@]2(COC)CC[C@H](O)[C@@]34[C@@H]5C[C@H]6[C@@H](OC)[C@H]5[C@](O)(C[C@@H]6OC)[C@@](O)([C@@H](OC)[C@H]23)[C@@H]14	/	20%	-20%[16.9 µM]	8%[20.9 µM]	6%[17 µM]
CCCCC/C=C\C/C=C\C/C=C\C/C=C\CCCC(=O)Nc1ccc(O)cc1	/	33%	-14%	?	-15%
COc1ccc(C=O)cc1OC	/	/	0%	11µM*	7%
C[C@H](N)Cc1c[nH]c2ccc(OCc3cccs3)cc12	/	-17%	0%	-5%	3%
O=C1NC(=O)N(Cc2ccc(F)cc2)C(=O)/C1=C\c1ccoc1	2.7µM*	-28%	-15%	-6%	2%
Cc1cc(C=O)c(C)n1C(C)C	-8%	20%	-5%	14µM*	-9%
O=C1NC(=O)N(c2ccccc2F)C(=O)/C1=C/c1ccc(Oc2ccc([N+](=O)[O-])cn2)cc1	6µM*	50µM*	3%	?	-12%[10 µM]
COc1ccc(-n2nc(C(=O)NCC(=O)N3CCC4(CC3)OCCO4)c3ccccc3c2=O)cc1OC	3%	19%	16µM*	/	?
Cc1nn(Cc2ccccc2)c2c1C(c1ccco1)C(C#N)=C(N)O2 (stereo not drawn)	?	-24%	7.1µM*	28µM*	-17%
SMILES	PLK1 PBD inh	Sfp PPTase inh	RORg inh	ALDH1A1 inh	VP16 counter
CCn1ccnc1CN1CCCC(C(=O)c2cccc(C(F)(F)F)c2)C1 (stereo not drawn)	-15%	22%	2µM*	9%	10µM*
Nc1cc(Cl)ccc1O	/	/	-4%	8.9µM*	3%
CC1(C)OC(c2ccccc2)=C/C(=C/C=C2C(=O)NC(=O)NC2=O)O1	27%	-29%	-18%	15%	-20%
CCCCC/C=C\C/C=C\CCCCCCCCCC(=O)NCCO	/	-2%	38%	-3%	3%
COc1ccc(CCNCc2ccncc2)cc1	-12%	-2%	-9%	22µM*	6%
CCCCC/C=C\C=C\[C@H](CCCCCCCC(=O)O)OO	/	20%	10%	2%	-11%
O=C(O)c1cccc2nc3ccccc3nc12	1%	18%	-20%	?	1%
Cc1cc(NC(=O)COC(=O)c2c(C)nn(Cc3ccccc3Cl)c2Cl)no1	-1%	?	21%	11%	-7%
CCOc1ccc(-c2nc3ccc(-c4nc5ccc(N6CCN(C)CC6)cc5[nH]4)cc3[nH]2)cc1	/	?	2.2µM*	?	?
CN1C(=O)N(C)C(=O)C2(Cc3c(ccc4ccccc34)N(C)C2)C1=O	8.4µM*	-25%	-8%	-13%	4%
CCOC(=O)[C@]12Cc3cc(C)ccc3[C@H]1N(CCC(=O)OC)C(=O)c1ccccc12	8.4µM*	/	/	/	/
CC=C1C2C=C(C)CC1(N)c1ccc(=O)[nH]c1C2 (stereo not drawn)	/	17%	/	-2%	/
C=C1C/C(=C\C)C(=O)O[C@@H]2CCN3CC=C(COC(=O)[C@@]1(C)O)[C@H]23	/	14%	-13%[16.9 µM]	18%[20.9 µM]	-1%[17 µM]
c1ccc(Nc2ccc(Nc3ccccc3)cc2)cc1	-16%	/	22%	?	-21%
CN1CCC(O)(c2cccs2)C(C(=O)c2cccs2)C1 (stereo not drawn)	27µM*	-21%	4µM*	/	3.2µM*
CC(C)CC(N)C1(c2ccc(Cl)cc2)CCC1 (stereo not drawn)	/	13%	?	0%	-6%
CN(C)S(=O)(=O)c1ccc(Cl)c(NC(=O)COC(=O)CN2C(=O)C3CCCCC3C2=O)c1 (stereo not drawn)	-10%	20%	-12%	?	0%
O=C(Oc1ccccc1)N1CCC2(CCCN(Cc3nccs3)C2)CC1	/	11%	27%	?	2%
COc1ccc(OCc2nnc(SCC(=O)NCC3CCCO3)n2N)cc1 (stereo not drawn)	17µM*	/	/	/	/
O=C(Oc1ccc(S(=O)(=O)F)cc1F)c1ccccc1Cl	/	/	/	0%[13.5 µM]	/
C#CCN1C(=O)C2(C(C#N)=C(N)OC(C)=C2C(=O)OCc2ccccc2)c2ccccc21 (stereo not drawn)	-11%	14%	-73%	0.79µM*	?
CCCCCC1CC(CC#CCN2CCOCC2)C(=O)O1 (stereo not drawn)	-7%	-5%	-20%	6.3µM*	1%
CC1(C)C[C@H]2C=C(C=O)[C@]3(C=O)C[C@]3(C)[C@H]2C1	-17%	?	1.4µM*	?	1.1µM*
CC(=O)O[C@@]12CO[C@@H]1C[C@H](O)[C@@]1(C)C(=O)[C@H](O)C3=C(C)[C@@H](OC(=O)[C@H](O)[C@@H](NC(=O)c4ccccc4)c4ccccc4)C[C@@](O)([C@@H](OC(=O)c4ccccc4)C12)C3(C)C (stereo partly drawn)	-6%	11µM*	?	/	?
CC(Oc1ccc(Cl)cc1Cl)C(=O)Nc1ccc(S(=O)(=O)Nc2cnc3ccccc3n2)cc1 (stereo not drawn)	13µM*	-8%	14%	?	-19%
